# Results filed as inconclusive are left out. Active and inactive are the calls of the source. Rule for the calls: active = hit-call score of the fitted dose curve at least 0.9, where 1 is the maximum; inconclusive = response in the unintended direction; inactive = score below 0.9.
# Key:
# [1] = biological target: human Peroxisome Proliferator-activated Receptor alpha (PPARa), PPARA (gene 5465) (UniProt Q07869); test: ATG_PPARa_TRANS: Attagene TRANS-FACTORIAL HepG2 Assay for human Peroxisome Proliferator-activated Receptor alpha (PPARa) (AID 2283001);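 for AC50: potency for gain of reporter signal over DMSO so agonist or activator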
# In short: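 HepG2 cells transiently transfected with multiplexed GAL4-UAS reporters driven by exogenous chimeric NR-Gal4 proteins; reporter mRNA measured after 24 h dosing. Read-out by RT-PCR, 6-FAM labelling, HpaI digestion and capillary electrophoresis; gain of signal versus DMSO.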
# [2] = biological target: human Peroxisome Proliferator-activated Receptor delta (PPARd), PPARD (gene 5467) (UniProt Q03181); test: ATG_PPARd_TRANS: Attagene TRANS-FACTORIAL HepG2 Assay for human Peroxisome Proliferator-activated Receptor delta (PPARd) (AID 2283002)
# In short: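 Fluorescence from capillary electrophoresis of labelled RT-PCR reporter fragments gives the signal; DMSO sets baseline. Cells: HepG2 transiently carrying GAL4-UAS reporter units plus chimeric nuclear receptor-Gal4 proteins, exposed to chemicals for 24 h.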
# [3] = biological target: Peroxisome proliferator-activated receptor gamma (Homo sapiens) (UniProt P37231); test: ATG_PPARg_TRANS: Attagene TRANS-FACTORIAL HepG2 Assay for human Peroxisome Proliferator-activated Receptor-gamma (PPARg) (AID 2283007)
# In short: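 Liver-derived HepG2 cells expressing an exogenous NR-Gal4 chimera alongside GAL4-UAS reporter genes; 24 h exposure. Fluorescence of reporter RT-PCR products, separated by capillary electrophoresis, gives mRNA induction relative to DMSO.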
# [4] = biological target: Nuclear receptor subfamily 1 group I member 2 (Homo sapiens) (UniProt O75469); test: ATG_PXR_TRANS: Attagene TRANS-FACTORIAL HepG2 Assay for human Pregnane X Receptor (PXR) (AID 2283008)
# In short: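 Measures mRNA induction of a GAL4-UAS-driven reporter in human HepG2 cells transiently expressing PXR fused to Gal4, following 24 h treatment. DMSO served as negative control and baseline.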
# [5] = biological target: human Retinoic Acid Receptor gamma (RARg), RARG (gene 5916) (UniProt P13631); test: ATG_RARg_TRANS: Attagene TRANS-FACTORIAL HepG2 Assay for human Retinoic Acid Receptor gamma (RARg) (AID 2283009)
# In short: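 HepG2 transiently transfected with GAL4-UAS reporter units and chimeric NR-Gal4 constructs; 24 h compound exposure. Reporter mRNA quantified by RT-PCR, FAM labeling, HpaI digestion and capillary electrophoresis; gain-of-signal versus DMSO.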
# [6] = biological target: human Retinoic Acid Receptor beta (RARb), RARB (gene 5915) (UniProt P10826); test: ATG_RARb_TRANS: Attagene TRANS-FACTORIAL HepG2 Assay for human Retinoic Acid Receptor beta (AID 2283004)
# In short: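 HepG2 cells were transiently transfected with GAL4-UAS reporter units that report activity of exogenous chimeric NR-Gal4 proteins, then exposed to compound for 24 h. Reporter mRNA was quantified by RT-PCR with capillary electrophoresis fluorescence, as gain of signal over DMSO.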
# [7] = biological target: Retinoic acid receptor alpha (Homo sapiens) (UniProt P10276); test: ATG_RARa_TRANS: Attagene TRANS-FACTORIAL HepG2 Assay for human Retinoic Acid Receptor alpha (RARa) (AID 2283005)
# In short: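 HepG2 transiently transfected with multiplex GAL4-UAS reporter units including a human RARa–GAL4 chimera; 24 h compound exposure. Reporter mRNA quantified by RT-PCR, 6-FAM labeling and capillary electrophoresis; gain of signal versus DMSO.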
# Sequence of Nuclear receptor subfamily 1 group I member 2 (Homo sapiens) (O75469 whole entry, looked up, the tested form may be a part): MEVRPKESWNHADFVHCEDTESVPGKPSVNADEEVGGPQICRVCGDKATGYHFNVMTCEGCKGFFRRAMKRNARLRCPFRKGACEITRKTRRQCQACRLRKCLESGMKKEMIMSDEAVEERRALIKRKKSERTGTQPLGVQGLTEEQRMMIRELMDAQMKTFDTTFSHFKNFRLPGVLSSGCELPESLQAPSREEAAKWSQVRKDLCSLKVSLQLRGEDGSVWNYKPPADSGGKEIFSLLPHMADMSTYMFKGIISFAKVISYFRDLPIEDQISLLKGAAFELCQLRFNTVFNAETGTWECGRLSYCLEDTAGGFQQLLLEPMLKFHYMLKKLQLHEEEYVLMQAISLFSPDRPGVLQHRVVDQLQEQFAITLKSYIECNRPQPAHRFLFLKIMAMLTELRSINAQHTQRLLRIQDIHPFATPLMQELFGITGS
# Sequence of human Peroxisome Proliferator-activated Receptor alpha (PPARa), PPARA (gene 5465) (Q07869 whole entry, looked up, the tested form may be a part): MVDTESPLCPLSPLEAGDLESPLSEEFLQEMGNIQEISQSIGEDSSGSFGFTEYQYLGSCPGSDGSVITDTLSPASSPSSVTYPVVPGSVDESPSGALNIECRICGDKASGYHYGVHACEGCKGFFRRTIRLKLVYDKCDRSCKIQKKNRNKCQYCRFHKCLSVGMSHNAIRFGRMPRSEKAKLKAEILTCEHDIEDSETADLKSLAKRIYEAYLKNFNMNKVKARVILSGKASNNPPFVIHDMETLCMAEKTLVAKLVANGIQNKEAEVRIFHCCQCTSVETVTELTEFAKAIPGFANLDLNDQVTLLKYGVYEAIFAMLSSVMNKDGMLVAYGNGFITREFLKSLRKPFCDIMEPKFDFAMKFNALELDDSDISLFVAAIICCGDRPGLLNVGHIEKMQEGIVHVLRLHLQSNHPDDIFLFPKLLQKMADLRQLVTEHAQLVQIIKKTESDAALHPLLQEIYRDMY
# Sequence of Peroxisome proliferator-activated receptor gamma (Homo sapiens) (P37231 whole entry, looked up, the tested form may be a part): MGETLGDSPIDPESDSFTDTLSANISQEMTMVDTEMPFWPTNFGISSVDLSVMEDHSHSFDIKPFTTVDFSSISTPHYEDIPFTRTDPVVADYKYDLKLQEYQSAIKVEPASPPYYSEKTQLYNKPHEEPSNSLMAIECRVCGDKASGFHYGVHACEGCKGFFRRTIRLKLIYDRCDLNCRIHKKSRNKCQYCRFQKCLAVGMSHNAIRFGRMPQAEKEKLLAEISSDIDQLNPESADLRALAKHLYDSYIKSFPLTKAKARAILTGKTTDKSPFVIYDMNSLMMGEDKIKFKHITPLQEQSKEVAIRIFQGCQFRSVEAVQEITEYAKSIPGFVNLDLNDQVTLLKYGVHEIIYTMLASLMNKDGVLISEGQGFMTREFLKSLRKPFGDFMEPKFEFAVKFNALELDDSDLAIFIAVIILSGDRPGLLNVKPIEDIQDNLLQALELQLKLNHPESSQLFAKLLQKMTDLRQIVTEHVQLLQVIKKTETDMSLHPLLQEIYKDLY
# Sequence of human Peroxisome Proliferator-activated Receptor delta (PPARd), PPARD (gene 5467) (Q03181 whole entry, looked up, the tested form may be a part): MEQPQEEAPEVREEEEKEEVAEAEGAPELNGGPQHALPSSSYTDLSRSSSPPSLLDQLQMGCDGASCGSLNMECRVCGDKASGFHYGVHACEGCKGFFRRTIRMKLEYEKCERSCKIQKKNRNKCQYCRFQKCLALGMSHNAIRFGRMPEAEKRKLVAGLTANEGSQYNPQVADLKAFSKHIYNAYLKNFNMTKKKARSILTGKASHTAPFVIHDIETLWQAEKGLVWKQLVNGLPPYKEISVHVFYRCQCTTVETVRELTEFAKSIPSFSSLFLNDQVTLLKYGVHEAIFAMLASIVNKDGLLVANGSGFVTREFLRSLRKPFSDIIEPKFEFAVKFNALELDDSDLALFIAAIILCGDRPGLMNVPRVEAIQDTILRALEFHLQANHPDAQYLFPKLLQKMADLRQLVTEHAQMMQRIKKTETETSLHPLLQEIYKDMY
# Sequence of human Retinoic Acid Receptor gamma (RARg), RARG (gene 5916) (P13631 whole entry, looked up, the tested form may be a part): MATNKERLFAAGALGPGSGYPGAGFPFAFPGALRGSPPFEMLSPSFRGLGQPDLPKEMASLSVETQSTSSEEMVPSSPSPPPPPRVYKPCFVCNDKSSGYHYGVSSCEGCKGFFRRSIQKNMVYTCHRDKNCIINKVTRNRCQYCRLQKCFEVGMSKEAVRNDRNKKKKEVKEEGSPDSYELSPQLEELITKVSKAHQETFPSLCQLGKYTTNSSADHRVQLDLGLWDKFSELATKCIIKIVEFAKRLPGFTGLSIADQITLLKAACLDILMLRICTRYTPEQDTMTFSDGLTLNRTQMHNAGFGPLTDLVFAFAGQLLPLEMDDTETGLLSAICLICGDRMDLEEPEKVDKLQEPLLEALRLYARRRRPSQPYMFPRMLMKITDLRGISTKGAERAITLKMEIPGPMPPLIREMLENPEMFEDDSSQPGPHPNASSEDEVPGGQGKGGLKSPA
# Sequence of human Retinoic Acid Receptor beta (RARb), RARB (gene 5915) (P10826 whole entry, looked up, the tested form may be a part): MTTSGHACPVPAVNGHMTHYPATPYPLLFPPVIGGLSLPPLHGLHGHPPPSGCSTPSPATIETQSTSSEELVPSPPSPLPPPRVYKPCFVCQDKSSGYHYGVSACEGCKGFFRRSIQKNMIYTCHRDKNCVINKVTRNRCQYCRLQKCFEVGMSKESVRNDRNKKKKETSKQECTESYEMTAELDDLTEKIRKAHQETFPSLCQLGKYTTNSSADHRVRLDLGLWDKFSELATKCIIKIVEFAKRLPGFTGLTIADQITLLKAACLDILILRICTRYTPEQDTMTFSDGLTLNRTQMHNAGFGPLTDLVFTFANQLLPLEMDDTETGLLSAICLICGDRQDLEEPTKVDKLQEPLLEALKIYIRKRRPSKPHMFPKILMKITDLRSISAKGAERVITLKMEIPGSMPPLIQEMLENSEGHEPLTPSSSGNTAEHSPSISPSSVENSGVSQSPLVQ
# Sequence of Retinoic acid receptor alpha (Homo sapiens) (P10276 whole entry, looked up, the tested form may be a part): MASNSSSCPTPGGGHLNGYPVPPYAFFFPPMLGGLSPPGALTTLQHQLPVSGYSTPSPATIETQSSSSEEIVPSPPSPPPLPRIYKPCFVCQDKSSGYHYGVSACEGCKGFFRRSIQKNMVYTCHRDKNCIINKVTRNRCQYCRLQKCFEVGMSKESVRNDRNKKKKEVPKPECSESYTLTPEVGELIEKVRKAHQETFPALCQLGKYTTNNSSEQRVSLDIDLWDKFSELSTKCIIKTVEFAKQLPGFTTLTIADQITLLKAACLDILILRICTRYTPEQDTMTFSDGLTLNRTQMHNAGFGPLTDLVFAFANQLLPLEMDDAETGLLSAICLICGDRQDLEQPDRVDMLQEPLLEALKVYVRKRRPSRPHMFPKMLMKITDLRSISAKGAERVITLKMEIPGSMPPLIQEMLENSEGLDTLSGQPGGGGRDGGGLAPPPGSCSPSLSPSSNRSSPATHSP
compound,measurement,setting,value
CCCCC/C=C\C=C\C(=O)OCC,outcome,[1],inactive
same,outcome,[2],inactive
same,AC50,[3],28.5 µM (active)
same,AC50,[4],5.19 µM (active)
CCC(=O)OC/C=C(\C)CCC=C(C)C,outcome,[1],inactive
same,outcome,[2],inactive
same,outcome,[4],inactive
CC(=O)c1ccc2ccccc2c1,outcome,[1],inactive
same,outcome,[3],inactive
same,outcome,[4],inactive
Nc1ccc(O)c(N)c1,outcome,[1],inactive
same,outcome,[3],inactive
same,outcome,[4],inactive
OCCCO,outcome,[1],inactive
same,outcome,[2],inactive
same,outcome,[4],inactive
same,outcome,[5],inactive
CCCCOC(=O)C(C)OC(=O)CCC (stereo not given),outcome,[1],inactive
same,outcome,[3],inactive
same,outcome,[4],inactive
CCO[Si](CCC#N)(OCC)OCC,outcome,[1],inactive
same,outcome,[3],inactive
same,outcome,[4],inactive
Cc1ccccc1S,outcome,[1],inactive
same,AC50,[3],41.6 µM (active)
same,outcome,[4],inactive
N#CCCNCCC#N,outcome,[1],inactive
same,outcome,[3],inactive
same,outcome,[4],inactive
C=C(C)C(=O)OCCC[Si](OC)(OC)OC,outcome,[1],inactive
same,outcome,[6],inactive
same,outcome,[4],inactive
CCCCCCCCCOS(=O)(=O)O,outcome,[1],inactive
same,AC50,[3],30.6 µM (active)
same,outcome,[4],inactive
CC1COC(=O)O1 (stereo not given),outcome,[1],inactive
same,outcome,[3],inactive
CC/C=C\CCOC(C)OCC (stereo not given),outcome,[1],inactive
same,outcome,[2],inactive
same,outcome,[4],inactive
CCCCCC1C(=O)CCC1CC(=O)OC (stereo not given),outcome,[1],inactive
same,outcome,[6],inactive
same,outcome,[7],inactive
same,outcome,[3],inactive
same,outcome,[4],inactive
same,outcome,[5],inactive
OCC=Cc1ccccc1,outcome,[1],inactive
same,outcome,[2],inactive
same,outcome,[4],inactive
CCOc1ccc(NC(C)=O)cc1,outcome,[1],inactive
same,outcome,[3],inactive
same,outcome,[4],inactive
N=C1N=C(N)c2ccccc21,AC50,[1],173 µM (active)
same,outcome,[3],inactive
same,AC50,[4],47.5 µM (active)
